Most compounds without a hit are left out; they make up all but 6.2% or so of the library.
Marburg entry inh = blocks Marburg virus binding to or entry into cells | Potency, µM (series often up to 37.8 µM), for the others: top-dose activity change, negative = inhibition, usual class: inhibitors | hit rate 1.8% among 300,000 | Marburg virus pseudotyped entry inhibition, cell reporter | AID 540276; calls by dose curve; tested in HEK293 cells; note: potency is the fitted concentration of half-maximal effect
Lassa entry inh = blocks Lassa virus binding to or entry into cells. Lassa virus pseudotype entry inhibition, cell reporter. hit rate 1.2% among 300,000. Potency, µM (series often up to 37.9 µM), for inactives: at the top dose activity change, negative = inhibition, usual class: inhibitors; calls by dose curve; tested in HEK293 cells; note: potency is the fitted concentration of half-maximal effect; nearly all actives have a fitted effect of over 50% in size
FMDV inh = antivirals against foot and mouth disease virus. FMDV antiviral cell-based qHTS. Potency, µM (series often up to 57.9 µM), for the others: top-dose activity change, negative = inhibition, usual class: inhibitors. hit rate 1.2% among 410,000. AID 1159524; calls by dose curve; tested in HEK293T cells; note: read-out not given here; potency is the fitted concentration of half-maximal effect; nearly all actives have a fitted effect of over 45% in size
HCMV antiviral = inhibitors of human cytomegalovirus | hit rate 4.5% among 410,000 | activity change, negative = inhibition, % at 57.5 µM | AID 1259415 | HFF cells, HCMV-luciferase reporter, 72 h; stronger effect = lower value; in the data active = activity change below about -60%; inconclusive = no clear call, values can overlap the other calls; inactive = above about -39%
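Luciferase read-out from HCMV-luciferase-infected HFFs (MOI 1 PFU/cell) 72 h post infection at 37C; compounds added after 16 h cell attachment; activity normalized between buffer-only basal and Salinomycin (10uM) inhibitor controls.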
* = called active by the depositor; ? = inconclusive; · = no result given; + = active, no number; [ ] = dose if it differs, or a comment. % is set by controls: 0 for no effect and ±100 for the full control effect.

SMILES	Marburg entry inh	Lassa entry inh	FMDV inh	HCMV antiviral
COc1c(C(N)=O)cc(-c2ccc(Cl)cc2)cc1-c1ccc(S(N)(=O)=O)cc1	·	25µM*	·	·
CCNCc1cc(OCC)c(OCC(=O)NCCc2ccccc2)cc1Cl	?	?	·	41
O=C(NCC1CCN(c2ccc(S(=O)(=O)N3CCOCC3)cc2)CC1)c1ccc(Cl)cc1	?	?	40µM*	?
CN(C)c1ccc(-c2cccc(C3CC=CC4C3C(=O)N(Cc3ccccc3)C4c3ccc(C(F)(F)F)cc3)c2)cc1 (stereo not given)	·	·	-1%	?
Cc1cccc(N2CCN(C(c3ccccc3)c3nnnn3C(C)(C)C)CC2)c1C (stereo not given)	?	3.3µM*	-7%	-40
Cc1ccc(Cl)cc1N1CCN(C(c2ccc(C#N)cc2)c2nnnn2C2CCCC2)CC1 (stereo not given)	5.8µM*	-18%	-4%	?
CCc1ccccc1NC(=O)CN1CCN(C(=O)C(C)NC(=O)c2ccc(Cl)cc2)CC1 (stereo not given)	-17%	-14%	-20%	-28
O=C(NCc1ccncc1)c1cc2ccccc2nc1Cl	10%[46.1 µM]	17%[46.1 µM]	-11%	-79*
O=C1NC(=O)/C(=C\c2ccc(OCc3cccc(C(=O)O)c3)c(Cl)c2)N1	?	6.3µM*	-65%	83
COc1cccc(C=C(C(C)=O)C(=O)c2ccccc2)c1	·	·	20µM*	4
CC(=O)N1c2ccc(S(=O)(=O)N3CCCCCC3)cc2CC1C(=O)NC(C)C (stereo not given)	·	4%[46.1 µM]	-10%	-85*
C/C(C/C(C)=C1/SC(=S)NC1=O)=C1\SC(=S)NC1=O	28%[46.1 µM]	5%	-9%	23
O=C(CCl)N1CCN(S(=O)(=O)c2ccc3c(c2)CCC3)CC1	·	·	20µM*	-80*
CCN(CC)S(=O)(=O)c1ccc(C(=O)NCCc2cc3c(OC)ccc(OC)c3[nH]c2=O)cc1	?	?	?	-30
COc1ccc(NC(=O)c2cc(-c3ccc(F)cc3OC(C)C)n[nH]2)cn1	·	·	-30%	-15
CCOC(=O)C1(CCOc2ccccc2)CCN(Cc2cccc(-n3cccn3)c2)CC1	?	?	?	-39
CCOc1ccc(NC(=O)C2CCN(S(=O)(=O)c3ccc4c(c3)CC(C)N4C(C)=O)CC2)cc1 (stereo not given)	-15%[46.1 µM]	-25%[46.1 µM]	?	?
CCc1ccc(-n2c(SCc3ccccc3F)nc3[nH]ncc3c2=O)cc1	·	?	?	-23
Cc1cc(C)c2sc(N(CCN(C)C)C(=O)c3ccc4ccccc4c3)nc2c1	·	·	-30%	+
CCO[C@@H]1OC(C(=O)NCc2ccccc2)=C[C@H](c2ccc(Br)cc2)[C@H]1CCCO	·	·	-7%	7
O=C(CN1C(=O)NC2(CCOc3ccccc32)C1=O)Nc1ccc(Br)cc1F (stereo not given)	·	·	-19%	-2
Cc1cc(C)c2sc(NC(=O)c3ccc(N4C(=O)CCC4=O)cc3)nc2c1	·	·	16%	-26
Cc1ccc(N/N=C/c2ccc3c(c2)OCCO3)cc1Cl	?	-4%	24%	-29
C=CCNc1ncnc2c1ncn2C1OC(CO)C(O)C1O (stereo not given)	14µM*	?	-14%	-16
COc1ccc(Cn2cc(C(=O)c3ccc(Cl)cc3)c(=O)c3cc4c(cc32)OCO4)cc1	?	?	29%	-98*
SMILES	Marburg entry inh	Lassa entry inh	FMDV inh	HCMV antiviral
Cc1ccc2[nH]c(O)c(N=NC(=O)CCc3ccccc3)c2c1Br	8%	1%	-21%	-61*
C=CCn1c(Cc2cccs2)nnc1SCC(=O)c1cccc(Br)c1	7%	0%	-3%	11
CNC(=O)CSc1nnc(-c2ccco2)n1-c1ccc(C)cc1	?	6%	-13%	-22
O=C1/C(=C\c2ccco2)SC(=S)N1C1CCS(=O)(=O)C1 (stereo not given)	?	-6%	0%	-74*
Cc1cccc(NC(=O)CN2CCN(C(=O)CNC(=O)c3ccc(-c4ccccc4)cc3)CC2)c1C	·	·	20µM*	?
CN(C)S(=O)(=O)c1cccc(C(=O)Nc2ccc(N3CCOCC3)cc2)c1	7%	5%	2%	-79*
Cn1c(=O)n(C)c2cc(N3CCOCC3)c(NC(=O)c3ccc(C(C)(C)C)cc3)cc21	3%[46.1 µM]	-8%[46.1 µM]	-14%	9
CCOC(=O)C1=C(c2ccccc2)N=c2s/c(=C\c3ccc(O)cc3)c(=O)n2C1c1cccs1 (stereo not given)	?	16µM*	25µM*	45
Cc1cccc(Oc2nc3ccccn3c(=O)c2/C=C(\C#N)C(=O)NC2CCS(=O)(=O)C2)c1C (stereo not given)	?	?	?	-96*
CCN(CC)S(=O)(=O)c1cc(NC(=O)CSc2nnc(N)s2)ccc1C	·	·	-12%	5
COc1ccc(/C=C/C(=O)c2c(O)ccc3c(C)cc(=O)oc23)cc1	·	·	-25%	-78*
CN(C)c1ccc(Nc2ncnc3ccc(Br)cc23)cc1	·	·	5%	-76*
COc1cc(/C=C(/C#N)C(=O)NCc2ccccc2)cc(OC)c1OC	·	·	?	23
O=[N+]([O-])c1ccc(/C=C/c2ccc3cccc([N+](=O)[O-])c3n2)cc1	?	-15%	-10%	?
CCc1ccc(CC2S/C(=C(\C#N)C(C)=O)NC2=O)cc1 (stereo not given)	?	5.8µM*	26%	-90*
CC(C)CC(=O)Nc1nc(-c2ccc(S(=O)(=O)N3CCOCC3)cc2)cs1	-10%	?	22µM*	-39
Cc1cc(C(=O)COC(=O)c2ccccc2Br)c(C)n1CC1CCCO1 (stereo not given)	?	?	0.4µM*	·
Cc1ccc(Cn2cc(C=O)c3ccccc32)cc1	1.4µM*	?	-28%	-29
NC(=O)c1cccn(Cc2ccc(C(F)(F)F)cc2)c1=O	?	?	?	36
CCCNC(=O)C1Cc2cc(S(=O)(=O)N3CCCCCC3)ccc2N1C(C)=O (stereo not given)	·	-14%[46.1 µM]	-15%	0
Cc1cccc(-n2c(/C=C/c3cccc4ccccc34)nc3ccccc3c2=O)c1	·	16%[46.1 µM]	?	?
CC(=O)O[C@@H]1C[C@@]2(C)C(c3ccoc3)C[C@H]3O[C@]32[C@]2(C)C(=O)C(O)=C3C(C)(C)C(=O)C=C[C@]3(C)C12 (stereo not given in full)	·	·	25µM*	·
O=c1[nH]c2ccc(NCc3ccc(-c4ccc(Br)cc4)o3)cc2[nH]1	7%[46.1 µM]	-3%[46.1 µM]	-21%	6
Cn1cc(-c2cc3cnc(Nc4cccc(NS(C)(=O)=O)c4)cc3n2Cc2ccccc2)cn1	·	·	·	-88*
c1ccc(Nc2nc3ccccc3[nH]2)nc1	-26%	?	-2%	-68*
SMILES	Marburg entry inh	Lassa entry inh	FMDV inh	HCMV antiviral
O=C(Nc1ccccc1)Nc1cccc(C(F)(F)F)c1	-6%[46.1 µM]	-15%	5%	-34
Cc1cc(C)c(C(=O)/C=C/c2ccc(C(C)C)cc2)c(=O)[nH]1	?	?	32µM*	-103*
O=C(CCCN1C(=O)/C(=C/c2cccc(Br)c2)SC1=S)NCCCN1CCOCC1	?	-9%[46.1 µM]	-2%	-90*
CCCn1nnnc1NC(=O)COc1ccc(Br)cc1	-1%[46.1 µM]	8%	-5%	-23
Cn1c(Cl)nc2ccccc21	2%	13%	0%	32
CC(=O)Nc1ccc(C(=O)NCC2CCCCC2)cc1	·	·	21%	·

From PubChem BioAssay
